Consider 49 sequences from PMC11006913.

The target in experiment [1] is PRRX1 (Homo sapiens, UniProt P54821 80-166, F113S). Kind of experiment: PBM; 200 nM protein, PBS. To be noted: dsDNA, one strand shown.
The target of experiment [2] is PRRX1 (Homo sapiens, UniProt P54821 80-166). Kind of experiment: PBM; 200 nM protein, PBS. The settings on record: dsDNA, one strand shown.
PRRX1 (Homo sapiens, UniProt P54821 80-166), sequence (P54821 80-166): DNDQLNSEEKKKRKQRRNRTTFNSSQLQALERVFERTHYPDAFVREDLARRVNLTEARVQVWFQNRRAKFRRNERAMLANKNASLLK

PRRX1 (Homo sapiens, UniProt P54821 80-166, F113S), sequence (P54821 80-166 F113S): as the sequence (P54821 80-166) above, with F34S counted along it

For the sequence CATCGGAC, the binding signal is 9.34 upbm affinity estimate (log intensity, higher = more binding, comparable within an allelic series) with PRRX1 [1] and 9.14 upbm affinity estimate (log intensity, higher = more binding, comparable within an allelic series) with PRRX1 [2].
As for AGCTCGCA, the binding signal with PRRX1 [1] was 9.52 upbm affinity estimate (log intensity, higher = more binding, comparable within an allelic series); with PRRX1 [2] it was 9.05 upbm affinity estimate (log intensity, higher = more binding, comparable within an allelic series).
For ATCATCAC, the binding signal in the experiment with PRRX1 [1] was 10.1 upbm affinity estimate (log intensity, higher = more binding, comparable within an allelic series); in the experiment with PRRX1 [2], 11.5 upbm affinity estimate (log intensity, higher = more binding, comparable within an allelic series).
Consider CGCGGGAC, for which the binding signal in the experiment with PRRX1 [1] was 9.43 upbm affinity estimate (log intensity, higher = more binding, comparable within an allelic series); in the experiment with PRRX1 [2], 9.4 upbm affinity estimate (log intensity, higher = more binding, comparable within an allelic series).
GACGACGC: the binding signal is 9.47 upbm affinity estimate (log intensity, higher = more binding, comparable within an allelic series) in the experiment with PRRX1 [1] and 9.16 upbm affinity estimate (log intensity, higher = more binding, comparable within an allelic series) in the experiment with PRRX1 [2].
Regarding CCAGGGAG, the binding signal with PRRX1 [1] was 9.19 upbm affinity estimate (log intensity, higher = more binding, comparable within an allelic series); with PRRX1 [2], 8.8 upbm affinity estimate (log intensity, higher = more binding, comparable within an allelic series).
Take GGACAACC: the binding signal with PRRX1 [1] is 9.36 upbm affinity estimate (log intensity, higher = more binding, comparable within an allelic series); with PRRX1 [2], 9.23 upbm affinity estimate (log intensity, higher = more binding, comparable within an allelic series).
Take GCTGGACC: the binding signal with PRRX1 [1] was 9.41 upbm affinity estimate (log intensity, higher = more binding, comparable within an allelic series); with PRRX1 [2] it was 9.43 upbm affinity estimate (log intensity, higher = more binding, comparable within an allelic series).
With CCCAACGC, the binding signal was 9.62 upbm affinity estimate (log intensity, higher = more binding, comparable within an allelic series) with PRRX1 [1] and 9.3 upbm affinity estimate (log intensity, higher = more binding, comparable within an allelic series) with PRRX1 [2].
Turning to GTGTTAAC, the binding signal with PRRX1 [1] is 10.1 upbm affinity estimate (log intensity, higher = more binding, comparable within an allelic series); in the experiment with PRRX1 [2], 11.8 upbm affinity estimate (log intensity, higher = more binding, comparable within an allelic series).
Consider ACGCGCGG, for which the binding signal is 9.42 upbm affinity estimate (log intensity, higher = more binding, comparable within an allelic series) with PRRX1 [1] and 9.29 upbm affinity estimate (log intensity, higher = more binding, comparable within an allelic series) with PRRX1 [2].
As for CGCTCCAC, the binding signal is 9.44 upbm affinity estimate (log intensity, higher = more binding, comparable within an allelic series) with PRRX1 [1] and 9.3 upbm affinity estimate (log intensity, higher = more binding, comparable within an allelic series) in the experiment with PRRX1 [2].
Turning to AATCATCC, the binding signal is 10.3 upbm affinity estimate (log intensity, higher = more binding, comparable within an allelic series) with PRRX1 [1] and 12.1 upbm affinity estimate (log intensity, higher = more binding, comparable within an allelic series) with PRRX1 [2].
On to AGATATTA, for which the binding signal with PRRX1 [1] is 10.4 upbm affinity estimate (log intensity, higher = more binding, comparable within an allelic series); in the experiment with PRRX1 [2] it was 12.2 upbm affinity estimate (log intensity, higher = more binding, comparable within an allelic series).
With ATCAATTC, the binding signal in the experiment with PRRX1 [1] is 10.1 upbm affinity estimate (log intensity, higher = more binding, comparable within an allelic series); in the experiment with PRRX1 [2], 11.9 upbm affinity estimate (log intensity, higher = more binding, comparable within an allelic series).
Turning to GAATTATC, the binding signal in the experiment with PRRX1 [1] is 10.5 upbm affinity estimate (log intensity, higher = more binding, comparable within an allelic series); with PRRX1 [2], 12.9 upbm affinity estimate (log intensity, higher = more binding, comparable within an allelic series).
With CCCGTACG, the binding signal with PRRX1 [1] is 9.21 upbm affinity estimate (log intensity, higher = more binding, comparable within an allelic series); in the experiment with PRRX1 [2] it was 9.33 upbm affinity estimate (log intensity, higher = more binding, comparable within an allelic series).
As to CCTACTTA, the binding signal is 10.1 upbm affinity estimate (log intensity, higher = more binding, comparable within an allelic series) in the experiment with PRRX1 [1] and 11.6 upbm affinity estimate (log intensity, higher = more binding, comparable within an allelic series) with PRRX1 [2].
As for AATATTAG, the binding signal in the experiment with PRRX1 [1] is 10.5 upbm affinity estimate (log intensity, higher = more binding, comparable within an allelic series); with PRRX1 [2] it was 12.4 upbm affinity estimate (log intensity, higher = more binding, comparable within an allelic series).
Turning to AGATCAAT, the binding signal was 10.1 upbm affinity estimate (log intensity, higher = more binding, comparable within an allelic series) with PRRX1 [1] and 11.6 upbm affinity estimate (log intensity, higher = more binding, comparable within an allelic series) with PRRX1 [2].
In the case of CAGAGAGC, the binding signal with PRRX1 [1] was 9.56 upbm affinity estimate (log intensity, higher = more binding, comparable within an allelic series); in the experiment with PRRX1 [2], 9.55 upbm affinity estimate (log intensity, higher = more binding, comparable within an allelic series).
Consider CCCCAATA, for which the binding signal is 9.73 upbm affinity estimate (log intensity, higher = more binding, comparable within an allelic series) in the experiment with PRRX1 [1] and 11 upbm affinity estimate (log intensity, higher = more binding, comparable within an allelic series) with PRRX1 [2].
With AGGTTCGC, the binding signal with PRRX1 [1] was 9.34 upbm affinity estimate (log intensity, higher = more binding, comparable within an allelic series); with PRRX1 [2], 9.02 upbm affinity estimate (log intensity, higher = more binding, comparable within an allelic series).
As for GCGGTTCC, the binding signal with PRRX1 [1] was 9.66 upbm affinity estimate (log intensity, higher = more binding, comparable within an allelic series); with PRRX1 [2], 9.31 upbm affinity estimate (log intensity, higher = more binding, comparable within an allelic series).
Take ACTTTATG: the binding signal with PRRX1 [1] was 10 upbm affinity estimate (log intensity, higher = more binding, comparable within an allelic series); with PRRX1 [2], 10.9 upbm affinity estimate (log intensity, higher = more binding, comparable within an allelic series).
For CCTGAGGC, the binding signal was 9.1 upbm affinity estimate (log intensity, higher = more binding, comparable within an allelic series) with PRRX1 [1] and 9.44 upbm affinity estimate (log intensity, higher = more binding, comparable within an allelic series) with PRRX1 [2].
GGCCCTAC: the binding signal with PRRX1 [1] was 9.21 upbm affinity estimate (log intensity, higher = more binding, comparable within an allelic series); with PRRX1 [2], 9.08 upbm affinity estimate (log intensity, higher = more binding, comparable within an allelic series).
As to CATATTGG, the binding signal was 10 upbm affinity estimate (log intensity, higher = more binding, comparable within an allelic series) with PRRX1 [1] and 11.3 upbm affinity estimate (log intensity, higher = more binding, comparable within an allelic series) with PRRX1 [2].
Regarding ATTACAAC, the binding signal in the experiment with PRRX1 [1] was 10.3 upbm affinity estimate (log intensity, higher = more binding, comparable within an allelic series); in the experiment with PRRX1 [2], 12.1 upbm affinity estimate (log intensity, higher = more binding, comparable within an allelic series).
As for AGGTCTTG, the binding signal in the experiment with PRRX1 [1] is 9.4 upbm affinity estimate (log intensity, higher = more binding, comparable within an allelic series); in the experiment with PRRX1 [2], 9.41 upbm affinity estimate (log intensity, higher = more binding, comparable within an allelic series).
Consider ACAGTCGG, for which the binding signal was 9.61 upbm affinity estimate (log intensity, higher = more binding, comparable within an allelic series) in the experiment with PRRX1 [1] and 9.49 upbm affinity estimate (log intensity, higher = more binding, comparable within an allelic series) with PRRX1 [2].
For CGTCTGGA, the binding signal was 9.4 upbm affinity estimate (log intensity, higher = more binding, comparable within an allelic series) with PRRX1 [1] and 9.19 upbm affinity estimate (log intensity, higher = more binding, comparable within an allelic series) in the experiment with PRRX1 [2].
Consider GCTCCAGA, for which the binding signal in the experiment with PRRX1 [1] was 9.35 upbm affinity estimate (log intensity, higher = more binding, comparable within an allelic series); in the experiment with PRRX1 [2] it was 9.02 upbm affinity estimate (log intensity, higher = more binding, comparable within an allelic series).
With CTTCATTA, the binding signal with PRRX1 [1] was 10.5 upbm affinity estimate (log intensity, higher = more binding, comparable within an allelic series); with PRRX1 [2], 12.8 upbm affinity estimate (log intensity, higher = more binding, comparable within an allelic series).
In the case of CGTGTGCA, the binding signal in the experiment with PRRX1 [1] was 9.54 upbm affinity estimate (log intensity, higher = more binding, comparable within an allelic series); with PRRX1 [2], 9.31 upbm affinity estimate (log intensity, higher = more binding, comparable within an allelic series).
CTGATGAA: the binding signal with PRRX1 [1] was 10 upbm affinity estimate (log intensity, higher = more binding, comparable within an allelic series); with PRRX1 [2], 11.2 upbm affinity estimate (log intensity, higher = more binding, comparable within an allelic series).
AGCCTTTC: the binding signal with PRRX1 [1] was 9.3 upbm affinity estimate (log intensity, higher = more binding, comparable within an allelic series); in the experiment with PRRX1 [2] it was 8.88 upbm affinity estimate (log intensity, higher = more binding, comparable within an allelic series).
Consider CGGACGAC, for which the binding signal was 9.43 upbm affinity estimate (log intensity, higher = more binding, comparable within an allelic series) with PRRX1 [1] and 9.26 upbm affinity estimate (log intensity, higher = more binding, comparable within an allelic series) in the experiment with PRRX1 [2].
Take CTAGACCC: the binding signal was 9.44 upbm affinity estimate (log intensity, higher = more binding, comparable within an allelic series) with PRRX1 [1] and 9.31 upbm affinity estimate (log intensity, higher = more binding, comparable within an allelic series) with PRRX1 [2].
With CTCCGTAC, the binding signal is 9.47 upbm affinity estimate (log intensity, higher = more binding, comparable within an allelic series) in the experiment with PRRX1 [1] and 9.24 upbm affinity estimate (log intensity, higher = more binding, comparable within an allelic series) in the experiment with PRRX1 [2].
Consider GCCAGCAC, for which the binding signal is 9.45 upbm affinity estimate (log intensity, higher = more binding, comparable within an allelic series) with PRRX1 [1] and 9.5 upbm affinity estimate (log intensity, higher = more binding, comparable within an allelic series) in the experiment with PRRX1 [2].
Regarding TAAACTCA, the binding signal in the experiment with PRRX1 [1] was 10.1 upbm affinity estimate (log intensity, higher = more binding, comparable within an allelic series); in the experiment with PRRX1 [2], 11.1 upbm affinity estimate (log intensity, higher = more binding, comparable within an allelic series).
Turning to AATCATGT, the binding signal in the experiment with PRRX1 [1] is 10.4 upbm affinity estimate (log intensity, higher = more binding, comparable within an allelic series); in the experiment with PRRX1 [2], 12.2 upbm affinity estimate (log intensity, higher = more binding, comparable within an allelic series).
Take GCGCCAGA: the binding signal was 9.32 upbm affinity estimate (log intensity, higher = more binding, comparable within an allelic series) in the experiment with PRRX1 [1] and 9.56 upbm affinity estimate (log intensity, higher = more binding, comparable within an allelic series) in the experiment with PRRX1 [2].
Take AGGTTTAA: the binding signal in the experiment with PRRX1 [1] is 10.1 upbm affinity estimate (log intensity, higher = more binding, comparable within an allelic series); in the experiment with PRRX1 [2], 11.4 upbm affinity estimate (log intensity, higher = more binding, comparable within an allelic series).
With GAACAGCC, the binding signal in the experiment with PRRX1 [1] was 9.48 upbm affinity estimate (log intensity, higher = more binding, comparable within an allelic series); in the experiment with PRRX1 [2], 9.53 upbm affinity estimate (log intensity, higher = more binding, comparable within an allelic series).
With GCAAGGCC, the binding signal in the experiment with PRRX1 [1] was 9.45 upbm affinity estimate (log intensity, higher = more binding, comparable within an allelic series); with PRRX1 [2], 9.29 upbm affinity estimate (log intensity, higher = more binding, comparable within an allelic series).
For GAGGCTGC, the binding signal with PRRX1 [1] is 9.31 upbm affinity estimate (log intensity, higher = more binding, comparable within an allelic series); with PRRX1 [2], 9.36 upbm affinity estimate (log intensity, higher = more binding, comparable within an allelic series).
In the case of GCCTCTCA, the binding signal with PRRX1 [1] is 9.4 upbm affinity estimate (log intensity, higher = more binding, comparable within an allelic series); with PRRX1 [2] it was 9.09 upbm affinity estimate (log intensity, higher = more binding, comparable within an allelic series).
